E-sel TNF inh – TNF alpha driven E-selectin expression inhibition; 120,000 tested, 0.71% active; AID 1246; inhibition, % at 2 µM; HUVEC TNFa-induced E-selectin immunofluorescence, high content;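 active = inhibition above the batch mean plus 3 SD, and confirmed as a hit on visual image review, cut at about 43% in these data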
VCAM1 TNFa inh – reduces TNF alpha induced VCAM1 expression in HUVEC; HUVEC TNFa-induced VCAM-1 immunofluorescence, high-content imaging; inhibition, % at 2 µM; 95,000 tested, 0.48% active; AID 802;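 active = inhibition above the batch mean plus 3 SD, with images confirmed as a hit by eye, cut at about 37% in these data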
cytoskel mod – alters cytoskeleton assembly in HUVEC cells | HUVEC TNFa F-actin phalloidin imaging, high content | inhibition, % at 2 µM | 91,000 tested, 0.18% active | AID 836;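 active = inhibition above the batch mean plus 3 SD and confirmed as a hit by visual image inspection, cut at about 30% in these data, passing the limit was not always enough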
TNFa cytotox – HUVEC cytotoxicity counter-screen, TNF alpha stimulated; HUVEC TNFalpha-stimulated, Hoechst cell count, imaging; 93,000 tested, 0.17% active; cell count reduction, % at 2 µM;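 active = cell count reduction exceeding the screen mean by over 5 SD, scaled to untreated wells per plate, cut at about 78% in these data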;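 note: cells counted after 24 h of TNF alpha exposure following the 1 h pretreatment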
Numbers stand for hits; – = inactive; ? = inconclusive; · = no result shown. Hits are enriched below; roughly 1.1% of the tested compounds scored in any of these assays.

SMILES | E-sel TNF inh | VCAM1 TNFa inh | cytoskel mod | TNFa cytotox
O=C1c2cccc3c([N+](=O)[O-])ccc(c23)C(=O)N1c1ccc(Cl)cn1 | – | 69 | – | –
COc1ccc(C2=Nn3c(nnc3-c3ccc(OC)cc3)SC2)cc1 | – | 40 | – | –
NC(=O)CSc1nnc(CCc2nc3ccccc3[nH]2)n1-c1ccccc1 | – | – | – | ·
O=C(O)COc1ccc(=O)n(-c2ccccc2)n1 | – | – | – | –
CCN(CC)S(=O)(=O)c1ccc(C)c(NC(=O)CNCCN(C(C)C)C(C)C)c1 | – | · | · | ·
O=C(CC1C(=O)N(c2ccccc2)C(=O)N1C1CCCCC1)Nc1ccccc1 (stereo not given) | – | – | – | –
COc1ccc(-c2nnc(SCc3c(C)noc3C)o2)cc1 | – | · | · | ·
O=C(c1ccccc1)N1CCN(c2ccccc2F)CC1 | 71 | – | – | –
CCOC(=O)c1c(NC(=O)COC(=O)c2c(C)noc2C)sc2c1CCC2 | – | – | – | –
CCc1c(O)nc(SCC(=O)Nc2ccc3c(c2)CCC3)[nH]c1=O | – | – | – | –
Cc1cccc(C(=O)N[C@H](C(=O)Nc2ccc(C)c(S(=O)(=O)N(C)C)c2)C(C)C)c1 | – | · | · | ·
N#Cc1nc(-c2ccco2)oc1N1CCOCC1 | · | 40 | – | –
N#CC(C#N)=C/C(C#N)=C(/N)N1CCN(c2ccc(Cl)cc2)CC1 | 97 | – | – | –
O=C(c1ccc(Cl)cc1)N1CCCOC1 | – | 100 | · | –
O=C(Cc1cccc2ccccc12)Nc1ccc(N2CCOCC2)cc1 | – | · | · | ·
O=C(CSCc1ccc(Cl)cc1Cl)Nc1nccs1 | – | · | · | ·
O=C1c2cccc3c([N+](=O)[O-])ccc(c23)C(=O)N1c1nccs1 | – | 76 | – | –
CCNC(=O)CCn1nc(-c2ccc(Cl)cc2)c2ccccc2c1=O | · | 84 | – | 96
O=C1N=C(N2CCOCC2)S/C1=C/c1cccs1 | – | – | – | –
COc1ccc(-n2c(-c3ccc(F)cc3)cnc2SCC(=O)NCc2ccco2)cc1 | – | – | – | –
CC(c1ccco1)N(C(=O)C12CC3CC(CC(C3)C1)C2)c1ccccn1 (stereo not given) | 100 | – | – | –
COc1ccc(/C=N/NC(=O)C(O)(c2ccccc2)c2ccccc2)cc1OC | – | · | · | ·
Cc1c(Cl)cnc(NC(=O)COC(=O)c2nn(C)c(=O)c3ccccc23)c1Cl | 64 | · | · | ·
COc1ccc(S(=O)(=O)Nc2nc3n(n2)C(c2ccc(Cl)cc2)CC(=O)N3)cc1 (stereo not given) | – | 39 | · | –
Cc1ccc(N/N=C/c2ccc(N3CCOCC3)cc2)cc1C | – | 67 | – | ·
SMILES | E-sel TNF inh | VCAM1 TNFa inh | cytoskel mod | TNFa cytotox
COc1c(Cl)cc(Cl)cc1C(=O)Nc1ccc(NC(C)=O)cc1 | 64 | · | · | ·
CC1Oc2ccccc2C=C1/C=C1/SC(N2CCOCC2)=NC1=O (stereo not given) | – | 52 | – | –
C=CCSc1nc2ccccc2n1C(=O)/C=C/c1ccc(OC)c(OC)c1 | – | – | – | –
CNC(=O)c1ccccc1NC(=O)c1ccco1 | – | – | 34 | ·
O=C1c2cccc3c([N+](=O)[O-])ccc(c23)C(=O)N1c1ccccn1 | – | – | – | –
Cc1ccc(SCC(=O)Nc2ccc(S(N)(=O)=O)cc2)cc1 | – | · | · | ·
CC1CCN(S(=O)(=O)c2ccc(NC(=O)CSc3ncccc3C(=O)O)cc2)CC1 | 62 | · | · | ·
CCC1/C(=N\O)CC(c2ccco2)NC1c1ccco1 (stereo not given) | – | – | – | –
O=C(NCc1ccccc1)N1CCN(c2ccc(Cl)c(Cl)c2)CC1 | 71 | – | – | –
O=[N+]([O-])c1ccc(S(=O)(=O)NCCc2cn3ccccc3n2)cc1 | – | · | · | ·
O=C(NCc1cccnc1)C1CCN(S(=O)(=O)c2cccs2)CC1 | 69 | – | – | –
N#Cc1nc(-c2ccco2)oc1N1CCN(c2ccccc2)CC1 | · | – | – | –
CCOc1ccc(CCNC(=O)C2CCCN2C(=O)OCc2ccccc2)cc1OCC (stereo not given) | – | · | · | ·
CNC(=O)/C(C#N)=C/c1ccc(-c2ccccc2[N+](=O)[O-])o1 | – | · | · | ·
Cc1nc2ccc(NC(=O)C3CCN(S(=O)(=O)c4cccs4)CC3)cc2s1 | 72 | – | – | –
Cc1ccc(CSc2nc3nc(C)cc(C)c3c(=O)[nH]2)cc1 | – | · | · | ·
N#Cc1ccsc1NC(=O)COC(=O)c1ccc2ccccc2c1 | 97 | · | · | ·
Cc1nc(SCc2ccc(Br)cc2)[nH]c(=O)c1C | – | 67 | – | –
CCOC(=O)c1[nH]c(C)c(C(=O)OCC)c1C | · | – | – | –
CC(=O)N1c2ccccc2C2(O)N=C(C)SC12 (stereo not given) | – | · | · | ·
O=C(C1CC1)N1CCc2cc(Br)cc(S(=O)(=O)NCCCN3CCCC3)c21 | 66 | · | · | ·
CC1CCCN(c2ccc(C(=O)Nc3cccnc3)cc2[N+](=O)[O-])C1 (stereo not given) | – | · | · | ·
NS(=O)(=O)c1ccc(CNC(=O)c2scc3c2CCCC3)cc1 | – | · | · | ·
CCCOc1ccccc1C1CC(=O)Nc2cc3c(cc21)OCCO3 (stereo not given) | – | 51 | – | –
CCc1c(C)nc2ncnn2c1N1CCC(C(=O)N2CCN(c3ccc(F)cc3)CC2)CC1 | 55 | – | – | –
SMILES | E-sel TNF inh | VCAM1 TNFa inh | cytoskel mod | TNFa cytotox
O=C(Nc1ccccc1)N1CCC(c2ccccc2)C1 (stereo not given) | – | – | 65 | –
CS(=O)(=O)Nc1ccc(C(=O)N2CCN(c3ccccc3F)CC2)cc1 | – | – | – | –
CN(C)C(=S)NC1CCS(=O)(=O)C1 (stereo not given) | – | · | · | ·
O=S(=O)(c1ccc(Cl)cc1)c1snnc1-c1ccccc1 | – | 50 | – | –
COc1ccc(-n2c(SCC(=O)NCc3ccco3)nc3c([nH]c4ccccc43)c2=O)cc1 | 82 | – | – | –
COc1cc(OC)c(NC(=O)c2ccco2)cc1Cl | 100 | – | – | –
CC(C)CC(=O)NC(Nc1ccc([N+](=O)[O-])cc1)C(Cl)(Cl)Cl (stereo not given) | – | · | · | ·
COc1ccc(Cl)cc1NC(=S)NCc1ccco1 | 100 | – | – | –
CCOC(=O)c1[nH]c(C)c(C(=O)c2cc(F)ccc2F)c1C | – | 83 | – | –
CCc1c(C)nc2ncnn2c1N1CCCC(C(=O)Nc2ccc(NC(C)=O)cc2)C1 (stereo not given) | – | – | – | –
CN(C)c1ccc(CC(=O)c2nc3ccccc3s2)cc1 | – | · | · | ·
COc1ccc(NC(=O)N(Cc2ccc3c(c2)OCO3)C2CC(=O)N(c3ccc(OC)cc3)C2=O)cc1 (stereo not given) | – | – | 32 | –
COC(=O)COc1ccc(=O)n(-c2ccccc2)n1 | – | · | ? | 99
Cc1csc(NC(=O)CSc2nnc(-c3ccc(S(=O)(=O)N4CCCC4)cc3)o2)n1 | · | 73 | – | –
O=C1NCCCc2c1oc1cc(Br)c(O)c(Br)c21 | 97 | · | · | ·
COc1ccc(N(CCC#N)C(=O)/C(C#N)=C/c2cccs2)cc1 | – | · | · | ·
CC(c1ccco1)N(C(=O)c1ccc(Cl)s1)c1ccccn1 (stereo not given) | · | – | – | –
COc1ccc(-c2nnc3n2N=C(C)CS3)cc1 | – | – | – | –
c1ccc(-c2nnc(CSc3nncs3)o2)cc1 | – | 93 | – | –
Cn1cc(CNCCN2CCCCC2=O)c(-c2cccc(Cl)c2)n1 | – | · | · | ·
CC(C)(C)C1C/C(=C/c2ccccn2)C(=O)/C(=C/c2ccccn2)C1 (stereo not given) | 100 | · | · | ·
COc1ccc(C2=Nn3c(nnc3-c3ccccc3OC)SC2)cc1OC | – | 48 | · | –
O=C1C=C(c2ccccc2)C(O)(c2ccccc2)C1 (stereo not given) | 61 | – | – | –

Bioassay records (PubChem BioAssay)
